# Laboratory results as given in PubChem BioAssay AID540327 (National Center for Advancing Translational Sciences (NCATS), 2011).
# Some of the results follow. Records with an inconclusive call do not appear. Active and inactive are the calls of the source. The call rests on the fitted dose curve; in most records, active means well fitted inhibition curve with a large enough effect; inconclusive means small, poorly fitted or top-dose-only effect; inactive means flat fitted curve, though single readings scatter.
# Molecular target: Ubiquitin carboxyl-terminal hydrolase 1 (Homo sapiens) (UniProt O94782)
# Test: Inhibitors of USP1/UAF1: Hit Validation in Primary Assay
# Settings: Ub-Rhodamine cleavage, fluorescence kinetic read
# From the text: Deubiquitinating enzymes (DUBs) are a class of enzymes that can cleave isopeptide bond formed between the C-terminal carboxylate of ubiquitin and a lysine side-chain amino group on the target protein. Among them, ubiquitin specific proteases (USPs) constitute the largest DUB family. Human USPs are emerging as promising targets for pharmacological intervention because of their connection to a number of human diseases, including prostate, colon and breast cancer (1, 2), pediatric acute lymphoblastic leukemia (3), and familial cylindromatosis (4). The advantage of inhibiting USPs lies in the potential specificity of therapeutic intervention that can lead to better efficacy and reduce nonspecific side effects. […] This miniaturized assay has a fluorescent read-out and is used to screen the NIH Molecular Libraries Small Molecule Repository (MLSMR) in order to identify a small molecule that inhibits USP1. […]
# 3 microliters of reagents (buffer in columns 3 and 4 as negative control and 1nM USP1/UAF1 complex in columns 1, 2, and 5-48) are dispensed into Greiner black solid bottom 1536-well assay plates. […] The plates are immediately centrifuged at 1000 rpm for 15 seconds, and subsequently transferred to a ViewLux high-throughput CCD imager (PerkinElmer) wherein kinetic measurements of fluorescence are acquired using 480 nm excitation/540 nm emission filter set (6 reads every 60 seconds, see Table 1). […]
# Chain of Ubiquitin carboxyl-terminal hydrolase 1 (Homo sapiens) (O94782 whole entry, looked up): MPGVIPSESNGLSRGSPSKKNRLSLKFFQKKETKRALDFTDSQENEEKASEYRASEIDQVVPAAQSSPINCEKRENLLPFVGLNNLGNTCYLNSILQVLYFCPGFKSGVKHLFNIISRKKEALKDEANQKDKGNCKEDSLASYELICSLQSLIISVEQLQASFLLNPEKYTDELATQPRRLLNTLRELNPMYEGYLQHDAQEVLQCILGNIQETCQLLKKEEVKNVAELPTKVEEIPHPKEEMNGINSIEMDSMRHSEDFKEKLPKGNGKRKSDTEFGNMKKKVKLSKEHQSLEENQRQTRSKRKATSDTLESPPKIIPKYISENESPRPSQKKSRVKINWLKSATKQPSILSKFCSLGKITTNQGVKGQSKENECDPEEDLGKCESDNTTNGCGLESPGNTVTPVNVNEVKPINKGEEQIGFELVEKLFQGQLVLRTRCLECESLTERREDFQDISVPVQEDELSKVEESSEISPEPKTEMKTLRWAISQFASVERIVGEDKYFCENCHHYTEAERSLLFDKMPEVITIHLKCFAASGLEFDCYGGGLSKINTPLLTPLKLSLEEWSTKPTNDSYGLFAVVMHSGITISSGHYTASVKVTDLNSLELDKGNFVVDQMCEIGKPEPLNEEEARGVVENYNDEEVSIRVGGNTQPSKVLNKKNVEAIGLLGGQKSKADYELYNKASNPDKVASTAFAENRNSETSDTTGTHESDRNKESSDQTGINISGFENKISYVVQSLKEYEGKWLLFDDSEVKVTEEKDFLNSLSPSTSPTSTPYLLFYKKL
smiles,measurement,value
CC(=O)c1c(O)c(C)c(O)c(Cc2c(O)c3c(c(C(=O)/C=C/c4ccccc4)c2O)OC(C)(C)C=C3)c1O,Potency,41.8 µM (active)
